Results from PubChem BioAssay (NCI).
This is part of a sample that, as a whole, favours compounds with a hit. Of some 83,000 tested, about 20% had one in any assay.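 96-well plates, one dose, 48 hours. Percent growth reported; active if below 10.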 Values without a mark were called inactive. The source made the active and inactive calls.

These compounds were tested on A549/ATCC NSCLC (assay: NCI-60 one-dose screen, 48 h (100 = growth as untreated, 0 = no growth, -100 = all killed)). Settings: 10 µM unless noted.

Row | SMILES | growth
1 | CC[C@H](C)[C@H](N)C(=O)O | 103%
2 | COc1ccc2c(c1)sc1nc(-c3ccccc3)c(-c3cccc4ccccc34)n12 | 24.2%
3 | Cc1ccc(C)c(NC(=O)c2sc3c(=O)[nH]cnc3c2C)c1 | 74.6%
4 | Cc1ccncc1NC=O | 102%
5 | COc1ccc(/C(C)=N/NC(=O)CSc2nc3ccccc3c(=O)n2CCc2ccc(S(N)(=O)=O)cc2)cc1 | -26.9% (active)
6 | COC(=O)OC1C(O[C@H]2C[C@H]3[C@@H]4CC=C5C[C@@H](O)CC[C@]5(C)[C@H]4CC[C@]3(C)[C@H]2[C@H](C)C(=O)CCC(C)C)OCC(O)C1OC1OCC(O)C(O)C1OC(=O)c1ccc(OC)cc1 (some centres undefined) | 1.81% (active)
7 | O=C1CCCN1C1CCN2CCCc3cccc1c32 (centres undefined) | 107%
8 | CC1OC(n2c3ccccc3c3c4c(c5c6ccccc6[nH]c5c32)C(=O)N(CCN[C@H]2CCC[C@@H]2N)C4=O)CC(O)C1O (some centres undefined) | 25.2%
9 | COc1ccc2[nH]cc(C3(c4c[nH]c5ccc(OC)cc45)C(=O)Nc4ccc(F)cc43)c2c1 | 75.3%
10 | c1cc2c(cc1-c1cnc3nonc3n1)OCO2 | 97.4%
11 | Nc1c(C(=O)Nc2cccc(Cl)c2)sc2nc3c(cc12)C(=O)CCC3 | 28.2%
12 | O=C(Nc1ccc(Br)cc1)c1ccc(Cl)c(Cl)c1 | 63.4%
13 | O=C(CSc1nc2c(n1Nc1ccccc1)-c1ccccc1SC2)Nc1nccs1 | 96.6%
14 | COc1ccc(-c2nc3c(c(-c4ccc(Cl)cc4)nn3-c3ccccc3)c(-c3ccc(O)cc3)c2C#N)cc1 | 41.2%
15 | c1csc(-c2cnc3nonc3n2)c1 | 94.2%
16 | CC1(C)CC(=O)c2cc3c(N)c(C(=O)Nc4ccc(Cl)cc4)sc3nc2C1 | 97.6%
17 | CN1C(=O)C(C(=O)/C=C/c2ccccc2C(=O)O)C(=O)N(C)C1=O | 97.4%
18 | CC(NC(=O)c1ccccc1)C(=O)Nc1ccccc1 (centres undefined) | 96.3%
19 | CN1CCC2(CC1)N=C(SCC(=O)Nc1cnc3ccccc3c1)C(c1ccc(Br)cc1)=N2 | 24.2%
20 | CSc1nc(N)c2[nH]c(-c3cc4ccccc4[nH]c3=O)nc2n1 | 70.8%

Row | SMILES | growth
21 | C=CC(=O)N1CN(C(=O)C=C)CN(C(=O)C=C)C1 | 94.6%
22 | CC(C)(C)[Si](C)(C)OC1[C@@H](O[Si](C)(C)C(C)(C)C)[C@@H](CNC(=O)NC(=O)NC(=O)CCl)O[C@H]1n1cnc2c(NC(=O)Nc3ccccc3)ncnc21 (some centres undefined) | 55.8%
23 | CCCCCCCC/C=C/CCCCCCCC1=NC(C)(C)CN1c1ccccc1 | 91.6%
24 | CCCCCCCCN(CCCCCCCC)C(=O)CCl | 114%
25 | COc1cc(OC)c(Cl)cc1N | 105%
26 | CNC(=O)c1c(NC(=O)c2ccc(C(C)C)cc2)sc2c1CCC(=O)C2 | 15.9%
27 | COc1nccc2c(Sc3ccccc3)nc(N)nc12 | 104%
28 | Nc1c(C(=O)Nc2ccccc2)sc2nc3c(cc12)C(=O)CCC3 | 19.7%
29 | CCC(=O)NC1=C(Cl)C(=O)C(NC(=O)CC)=C(Cl)C1=O | 103%
30 | CCCCCCCCCCCCC1CCC(=O)O1 (centres undefined) | 87.4%
31 | CCN1C(=O)N(CC)C2C1NC(=O)N2/N=C/C=C/c1ccccc1 (centres undefined) | 45.4%
32 | CN(C)CCCN1c2ccccc2CCc2ccccc21 | 95.8%
33 | CC(CN1CCN(CC(C)Nc2ccnc3cc(Cl)ccc23)CC1)Nc1ccnc2cc(Cl)ccc12 (centres undefined) | 15.7%
34 | S=C(S)Oc1cccc2cccnc12 | 98.5%
35 | CCn1c(Cc2ccccc2Nc2c(Cl)cccc2Cl)nnc1SCC(=O)Nc1cccc(OC)c1 | 66.1%
36 | CCc1onc(-c2ccc(OC)cc2)c1-c1ccccc1OCCN(CC)CC | 101%
37 | COc1ccc(-c2cc(-c3ccc(OC)cc3)c3sc(=O)[nH]c3n2)cc1 | 78.4%
38 | COc1ccc2nc3ccccc3c(NCc3ccc(C)cc3)c2c1 | 19.3%
39 | CS(=O)(=O)c1ccc(C(=O)Nc2ccc(Cl)c(-c3ccccn3)c2)c(Cl)c1 | 26%
